Screens: PubChem, several laboratories
CYP2C9 act: activators of human CYP2C9 | recombinant CYP2C9, luciferin-H conversion, luminescence; stronger effect = higher value; factor 1 = untreated enzyme, 0 = blocked | activation factor at 5 µM | 96,000 compounds, 1.4% hits;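 active = activation factor of 2 or more for CYP2C9 at a 5 µM dose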
MRP1 act: activators of MRP-1 | AID 799 | viability increase, % at 10 µM | H69AR cells + doxorubicin, viability rescue, CellTiter-Glo | 140,000 compounds, 0.61% hits;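 active = viability gain under doxorubicin at or above a set limit, the compound median plus 3 SD, cut at about 4.7% in these data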;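 note: MRP-1 overexpressing cells given doxorubicin 25 µM after compound pretreatment; 18-22 h compound pretreatment then 72 h with doxorubicin before readout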
MRP reversal: reverses drug resistance mediated by MRP; H69AR cells + 2 uM doxorubicin, CellTiter-Glo, 72 h; differential viability (reversal), % at 10 µM; 85,000 compounds, 0.04% hits;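 active = viability drop by adding the cancer drug above about 55%, with treated viability meeting a 40% cutoff, limit read from the data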;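 note: larger differential means the compound sensitizes cells more to doxorubicin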
CYP2C19 inh: blocks human cytochrome P450 2C19; P33261; CYP2C19 Supersomes, luciferin-H EGE luminescence, 30 min; inhibition, % at 5 µM; 96,000 compounds, 21% hits; AID 778;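 active = CYP2C19 inhibition above a set limit at 5 µM in the primary screen, cut at about 50% in these data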
Target sequence (P33261 whole entry, looked up): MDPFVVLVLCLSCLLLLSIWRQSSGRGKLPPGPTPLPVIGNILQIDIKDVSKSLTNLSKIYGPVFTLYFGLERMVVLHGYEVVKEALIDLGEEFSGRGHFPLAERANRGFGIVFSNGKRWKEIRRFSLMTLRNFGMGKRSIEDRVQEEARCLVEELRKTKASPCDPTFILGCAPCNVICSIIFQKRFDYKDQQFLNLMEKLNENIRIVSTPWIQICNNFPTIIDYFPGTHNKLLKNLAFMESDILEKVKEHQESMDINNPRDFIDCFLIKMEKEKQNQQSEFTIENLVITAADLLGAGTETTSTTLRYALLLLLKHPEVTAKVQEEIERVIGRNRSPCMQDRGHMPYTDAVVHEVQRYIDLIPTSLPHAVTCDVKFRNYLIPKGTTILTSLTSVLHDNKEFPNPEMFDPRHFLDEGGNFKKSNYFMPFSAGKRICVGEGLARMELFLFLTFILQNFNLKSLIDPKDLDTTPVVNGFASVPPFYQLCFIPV
CYP2C19 act: activators of human cytochrome P450 2C19; P33261; recombinant CYP2C19, luciferin-H EGE luminescence; stronger effect = higher value; 0 = fully inhibited enzyme, 1 = untreated enzyme; activation factor at 5 µM; 96,000 tested, under 10 active; AID 1025;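 active = activation factor of at least 2 at 5 µM in the primary screen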
CYP2C9 inhib: human CYP2C9 inhibition; inhibition, % at 5 µM; CYP2C9 Supersomes, luciferin-H conversion, luminescence; 96,000 compounds, 20% hits; AID 777; P11712;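 active = blocking of liver enzyme CYP2C9 beyond about 50% at 5 µM, limit read from the data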
Each line names hits and unclear results; the compound was inactive in the other large screens. A selection: hits, their analogues and other compounds. The true share with any hit is near 21%.

Cn1c(-c2ccc(F)cc2)cnc1NCc1cccc(F)c1	CYP2C19 inh 53
CCC(C)NC(=O)C1CCC(=O)N(c2ccc3c(c2)OCO3)C1c1ccc(OC)cc1 (configuration not stated)	none (no result: MRP reversal)
CCOc1ccc(-n2c(SCC(=O)NCc3ccco3)nnc2-c2c[nH]c3ccccc23)cc1	CYP2C9 inhib 60.0
CCC(c1nnnn1Cc1ccco1)N(CCN1CCOCC1)Cc1cc2cc(C)ccc2[nH]c1=O (configuration not stated)	none
CCCC(=O)NC(C)c1nc2ccccc2[nH]1 (configuration not stated)	none
CN(c1ccc(C(=O)NCCc2ccccc2)cc1)S(C)(=O)=O	none
CCOC(=O)C1=C(CSc2nc(-c3ccncc3)ccc2C#N)OC(N)=C(C#N)C1c1cccnc1 (configuration not stated)	CYP2C19 inh 99, CYP2C9 inhib 96
O=C(NNc1cccc(Cl)n1)Nc1ccccc1Cl	none (no result: MRP reversal)
CCC(=O)Nc1cccc(-c2nc3ccccc3c(=O)o2)c1	none
Cc1ccc(N(C(=O)Cc2cccs2)C(C(=O)NC2CCCCC2)c2ccccn2)cc1C (configuration not stated)	none (no result: CYP2C9 act, MRP reversal, CYP2C19 inh, CYP2C19 act, CYP2C9 inhib)
CC1Oc2ccccc2OC1(O)c1ccc2ccccc2n1 (configuration not stated)	none (no result: CYP2C9 act, MRP reversal, CYP2C19 inh, CYP2C19 act, CYP2C9 inhib)
O=C(CCCN1C(=O)c2ccccc2C1=O)OC1CSCC1NC(=O)c1ccccc1 (configuration not stated)	CYP2C19 inh 70
CC(=O)NC1=NN(C(C)=O)C(c2sccc2C)S1 (configuration not stated)	none
CCC(C)(C)n1nnnc1C(c1ccncc1)N1CCN(c2cccc(OC)c2)CC1 (configuration not stated)	CYP2C19 inh 84.1, CYP2C9 inhib 91.5
CCOC(=O)c1cccc(S(=O)(=O)N2CCCC2)c1	none (no result: CYP2C9 act, MRP reversal, CYP2C19 inh, CYP2C19 act, CYP2C9 inhib)
Cc1cc(C(=O)CN2C(=O)NC3(CCCc4ccccc43)C2=O)c(C)n1Cc1cccs1 (configuration not stated)	none
CCOC(=O)C1=NN(C(C)=O)C2(CC(=O)N(c3cccc(C)c3)C2=O)C1 (configuration not stated)	none (no result: CYP2C9 act, MRP reversal, CYP2C19 inh, CYP2C19 act, CYP2C9 inhib)
CCN(CC)CCNC(=O)c1c(O)c2cc(OC)c(OC)cc2[nH]c1=O	none (no result: CYP2C9 act, CYP2C19 inh, CYP2C19 act, CYP2C9 inhib)
Cc1cccc(NC(NC(=O)c2cccnc2)C(Cl)(Cl)Cl)c1 (configuration not stated)	CYP2C9 inhib 83.1 (no result: MRP reversal)
C/C(=N/Oc1nc(C)cc(C)n1)c1ccc(Br)cc1	CYP2C19 inh 52.9
O=C(Nc1cccc(NC(=O)c2nccc3ccccc23)c1)c1ccco1	CYP2C9 act 2 (no result: MRP1 act)
Cc1cc(=O)oc(C)c1C(=O)NCC1COc2ccccc2O1 (configuration not stated)	CYP2C9 inhib 55
Cc1nnc(SCCn2c(N(C)Cc3ccccc3)nc3c2c(=O)[nH]c(=O)n3C)s1	none
Brc1ccc(N=C(c2ccccc2)c2ccncc2)cc1	none (no result: CYP2C9 act, MRP reversal, CYP2C19 inh, CYP2C19 act, CYP2C9 inhib)
O=C(c1ccccc1)N1CCN(Cc2ccccc2)CC1	none (no result: CYP2C9 act, CYP2C19 inh, CYP2C19 act, CYP2C9 inhib)
CC1CC(C)CN(CC(C)(C)NS(=O)(=O)c2ccc(Cl)cc2)C1 (configuration not stated)	CYP2C19 inh 76, CYP2C9 inhib 56 (no result: MRP reversal)
CCN=C1SC(CC(=O)Nc2sc3c(c2C#N)CCCC3)C(=O)N1CC (configuration not stated)	CYP2C9 inhib 53
CC(=O)c1c(C(C)=O)c(C)n(Cc2ccc(Cl)cc2)c1C	CYP2C19 inh 86.5
Cc1onc(-c2c(F)cccc2Cl)c1C(=O)N1C=CC(C(F)(F)F)=NCC1	none (no result: MRP reversal)
Cc1cc(C)n2c(Nc3ccc4c(c3)OCCO4)c(-c3ccc(C)o3)nc2n1	none
CCn1c(SCc2ccc(C)cc2)nnc1-c1cnccn1	none
O=C(/C=C/Nc1ccc(F)cc1)c1ccco1	none
CCSc1nnc(NC(=O)C2CCN(S(=O)(=O)c3c(C)c(C)cc(C)c3C)CC2)s1	none (no result: CYP2C9 act, MRP reversal, CYP2C19 inh, CYP2C19 act, CYP2C9 inhib)
Cc1nn(Cc2ccc(Cl)cc2)c(C)c1NC(=O)c1cc(-c2ccc3c(c2)OCO3)on1	CYP2C9 inhib 54
COC(=O)c1ccc(C)c(NC(=O)c2c(-c3ccccc3)noc2C)c1	CYP2C19 inh 69
Cc1cc(C)c[n+](C(C)C(=O)c2ccc(-c3ccccc3)cc2)c1 (configuration not stated)	none (no result: CYP2C9 act, MRP reversal, CYP2C19 inh, CYP2C19 act, CYP2C9 inhib)
CCOc1cc(-c2nc3ccccn3c2NCC2CCCO2)ccc1O (configuration not stated)	CYP2C9 inhib 75
CCOC(=O)c1c(CSc2ccc(C)cc2)oc2ccc(O)cc12	none (no result: CYP2C9 act, MRP reversal, CYP2C19 inh, CYP2C19 act, CYP2C9 inhib)
Cc1ccc(S(=O)(=O)N2CCN(S(=O)(=O)c3ccc(C)cc3)C2c2ccccc2)cc1	CYP2C19 inh 79
O=C(NCC1CCCO1)c1onc(CSc2ccc(Cl)cc2)c1C(=O)O (configuration not stated)	CYP2C9 inhib 51.2 (no result: MRP reversal)
COc1ccc(C2Nc3ccccc3C(=O)N2Cc2ccco2)cc1COc1ccc([N+](=O)[O-])cc1 (configuration not stated)	CYP2C9 inhib 96.4
COC(=O)C1=CN(CC2CCCO2)C=C(C(=O)OC)C1c1cc(OC)c(OC)c(OC)c1 (configuration not stated)	none
O=C(Oc1ccc2ccccc2c1Br)N1CCCCCC1	none (no result: MRP reversal)
CCOC(=O)COc1ccc(/C=C2\NC(=S)N(CC)C2=O)cc1	none (no result: CYP2C9 act, MRP reversal, CYP2C19 inh, CYP2C19 act, CYP2C9 inhib)
COc1ccccc1CNC(=O)CSc1nc(N)c(C#N)c(-c2cccs2)c1C#N	none
CCC12CN3CCN(CC(C3)/C1=N\NC(=O)c1ccc(C(C)(C)C)cc1)C2	none (no result: CYP2C9 act, MRP reversal, CYP2C19 inh, CYP2C19 act, CYP2C9 inhib)
Cc1cccc2c(CC(=O)Nc3ccccc3)noc12	none (no result: CYP2C9 act, MRP reversal, CYP2C19 inh, CYP2C19 act, CYP2C9 inhib)
Cc1ccccc1C1CC(c2ccccc2OC(F)F)Nc2ncnn21 (configuration not stated)	CYP2C19 inh 75, CYP2C9 inhib 60
Cc1c(O)ccc2c3c(c(=O)oc12)CCC(C)C3 (configuration not stated)	CYP2C19 inh 93
COc1ccc(C)cc1S(=O)(=O)N(CC(=O)Nc1cccc([N+](=O)[O-])c1)c1ccc(C)c(C)c1	none (no result: CYP2C9 act, MRP reversal, CYP2C19 inh, CYP2C19 act, CYP2C9 inhib)
Cc1cccc(C)c1OC1(c2ccccc2)OC(=O)c2ccccc21 (configuration not stated)	CYP2C19 inh 82, CYP2C9 inhib 69 (no result: MRP reversal)
Cn1c(CN2CCCCC2)nc2cc(NC(=O)c3cccs3)ccc21	CYP2C19 inh 98.6, CYP2C9 inhib 87.0
Cc1ccc(S(=O)(=O)N/N=C\c2cn(-c3ccccc3)nc2-c2ccccc2)cc1	MRP1 act 6.2, CYP2C9 inhib 67 (no result: MRP reversal)
CCOC(=O)c1ccc(N2C(=O)c3n[nH]c(C)c3C2c2ccccn2)cc1 (configuration not stated)	CYP2C9 inhib 69
